Common to all, as to assay: NCI-60 one-dose screen, 48 h (100 = growth as untreated, 0 = no growth, -100 = all killed)
Details in all cases: 10 µM unless noted

Experiment [1] deals with NCI-H23 lung.
For experiment [2], the system named is NCI-H226 lung.
The test system of experiment [3] is NCI-H322M lung.
Experiment [4] deals with HOP-62 NSCLC.
Experiment [5] has as its system NCI-H460 lung.
For experiment [6], the system named is NCI-H522 lung.
For experiment [7], the system named is A549/ATCC NSCLC.
Experiment [8] deals with 786-0 renal.
For experiment [9], the system named is COLO 205 colon.

About 83,000 compounds went through this panel and 20% of them were active in at least one assay; those are over-represented in the sample as a whole.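 How to read the values: 0–100, growth inhibition (40 = 60% inhibited); 0, no net growth; -100 to 0, cell death (-40 = 40% of starting cells died; -100 = all dead).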 Unmarked numbers belong to inactive results. Calls of active or inactive are those of the source. Rule for the calls: active = growth percent below 10; inactive = the rest.

Turning to `COc1cc2nc(Cl)nc(Nc3cccc(C4=Nc5c(N)nc(N)nc5NC(c5ccc(Cl)cc5)C4)c3)c2cc1OC` (stereo unspecified), the growth in experiment [1] is 87.8%; in [2], 90.4%; in experiment [3], 86.3%; in experiment [4] it was 18%; in experiment [5], 2.91% (active); in experiment [6], 34.6%. Besides, the figures for the growth in [7], in experiment [8] and in experiment [9] were 37.2%, -52.1% (active) and 21.5%, respectively.
Turning to `O=S(=O)(NC1c2ccccc2C[C@H]1O)c1ccc(Cl)cc1Cl` (stereo partly specified), the growth in experiment [1] is 92.3%; in experiment [2], 93.6%; in experiment [3] it was 94.6%; in experiment [4] it was 103%; in experiment [5], 101%; in [6], 98.3%. The growth in experiment [7] is 93.5%; in experiment [8] it was 102%; in experiment [9] it was 114%.
As for `COc1ccccc1-n1cc(C#N)c(N)c1C(=O)c1ccc(Br)cc1`, the growth in experiment [1] is 87.8%; in experiment [2] it was 94.4%; in experiment [3], 96.7%; in experiment [4], 63.5%; in experiment [5], 79.7%; in [6] it was 48.7%. The growth in experiment [7] was 78.6%; in experiment [8] it was 91.9%; in [9] it was 76.5%.
In the case of `CCO/C=N/C1=C(C#N)C(c2ccc(Cl)cc2)c2sc3c(CC)cccc3c2O1` (stereo unspecified), the growth was 22% in experiment [1]; 54.7% in [2]; 43.3% in experiment [3]; 45.1% in experiment [4]; 9.19% (active) in [5]; 7.65% (active) in experiment [6]. The growth in [7] was 30%; in [8] it was 41.9%; in [9], 14%.
Regarding `COc1ccc(CCOc2cc3c(cc2OC)CCN(C(=O)NCc2cocn2)C3c2ccc(C)cc2C)cc1` (stereo unspecified), the growth in experiment [1] was 11.4%; in [2] it was 34.3%; in experiment [3], 46%; in [4], 8.99% (active); in experiment [5] it was 3.64% (active); in experiment [6] it was -41.2% (active). Moreover, the growth in experiment [7] is 7.81% (active); in experiment [8], 5.15% (active); in [9] it was -62% (active).
Consider `COc1ccc(CCN2C(=O)CSC2=S)cc1`, for which the growth in experiment [1] was 103%; in experiment [2] it was 115%; in experiment [3] it was 99.4%; in experiment [4] it was 104%; in [5], 103%; in [6] it was 69.3%. Besides, the growth in experiment [7] was 102%; in experiment [8] it was 87.3%; in [9], 117%.
On to `CC(C)(C)c1ccc(CC(=O)Nc2sc3c(c2C(N)=O)CCC(=O)C3)cc1`, for which the growth in [1] is 7.26% (active); in [2] it was 11.4%; in experiment [3] it was 44%; in experiment [4] it was 30.5%; in experiment [5] it was 6.79% (active); in experiment [6], -49.3% (active). For the same molecule, the growth in experiment [7] is 17.1%; in experiment [8], 29.1%; in experiment [9] it was -34.4% (active).
On to `Cc1ccc(C2=Nn3c(nnc3-c3ccccc3)SC2)cc1`, for which the growth is 36.6% in experiment [1]; 61.2% in experiment [2]; 60.8% in experiment [3]; 27.5% in experiment [4]; 11.1% in [5]; -2.45% (active) in experiment [6]. Besides, the figures for the growth in [7], in [8] and in [9] were 44.6%, 46.8% and 3.27% (active), respectively.
`NC(N)=Nc1ccc(Oc2cccc(Nc3ccc(Cl)cc3)c2)cn1`: the growth in experiment [1] is 29.1%; in experiment [2] it was 29.6%; in [3] it was -3.11% (active); in experiment [4], -21.3% (active); in experiment [5] it was -72.6% (active); in experiment [6], -30.1% (active). For the same molecule, the figures for the growth in experiment [7], in [8] and in experiment [9] were 24.8%, 35.4% and -64.4% (active), respectively.
For the molecule `CNc1ncc2cc(-c3ccc(-c4ncccc4F)cc3Cl)c(=O)n(CC3OCC(N)CO3)c2n1` (stereo unspecified), the growth was 78.4% in experiment [1]; 64.3% in experiment [2]; 79.5% in experiment [3]; 47.1% in [4]; 102% in experiment [5]; 75.7% in experiment [6]. Besides, the growth in experiment [7] is 57.1%; in experiment [8], 56.9%; in [9], 46.4%.
For the molecule `Nc1nc(N)c2c(n1)NC(c1ccc(C(F)(F)F)cc1)CC(c1ccc(Nc3nc(NCCO)nc(N4CCOCC4)n3)cc1)=N2` (stereo unspecified), the growth in experiment [1] was 72.8%; in experiment [2] it was 70.2%; in experiment [3], 95.6%; in experiment [4], 47.1%; in experiment [5], 48.3%; in experiment [6], 52.5%. The growth in experiment [7] is 74.4%; in [8], 62.7%; in experiment [9], 71.1%.
Consider `COc1ccc2c(c1)c(CC(=O)[Se]CC(=O)O)c(C)n2C(=O)c1ccc(Cl)cc1`, for which the growth in [1] was 78.9%; in experiment [2], 100%; in experiment [3], 46.8%; in [4], 29.3%; in experiment [5], 5.72% (active); in experiment [6], 100%. The growth was 21.6% in experiment [7], 106% in [8] and 129% in [9].
For `COc1cc2nc(Cl)nc(Nc3cccc(C4=Nc5c(N)nc(N)nc5NC(c5ccc6c(c5)OCO6)C4)c3)c2cc1OC` (stereo unspecified), the growth is 78.7% in [1]; 85.3% in experiment [2]; 83.4% in [3]; 40.7% in experiment [4]; 55.5% in experiment [5]; 74.1% in experiment [6]. Besides, the growth is 86.1% in [7], 61.8% in [8] and 89.1% in experiment [9].
As to `Cc1occc1-c1nc2s/c(=C/c3ccc(-c4cc(C(F)(F)F)ccc4Cl)o3)c(=O)n2n1`, the growth in experiment [1] is 104%; in [2] it was 98.1%; in [3] it was 101%; in [4] it was 116%; in [5] it was 109%; in [6] it was 98.2%. Further, the growth in experiment [7] was 102%; in experiment [8], 103%; in [9] it was 112%.

The values above are taken from PubChem BioAssay (NCI).
